# In PubChem BioAssay AID1845227 (National Center for Advancing Translational Sciences (NCATS), 2023):
# Results filed as inconclusive are left out. Active and inactive are the calls of the source. The call rests on the fitted dose curve; in most records, active means well fitted inhibition curve with a large enough effect; inconclusive means small, poorly fitted or top-dose-only effect; inactive means no such curve, though single readings can be large or run the other way.
# Target: Luciferin 4-monooxygenase (Photinus pyralis) (UniProt P08659)
# Assay: Confirmatory firefly luciferase (FLuc) qHTS assay for identification of artifact compounds;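 on activity change, negative = inhibition: 0% = DMSO and -100% = no enzyme control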
# Conditions: purified FLuc enzyme, luminescence, 5 min; series mostly up to 38.9 µM; activity change, negative = inhibition: at the top concentration
# Outline: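 Purified Photinus pyralis luciferase (10 nM) with D-luciferin and ATP each 10 uM, pH 7.6 Tris-acetate; compounds preincubated 15 min with substrate, 5 min after enzyme; luminescence normalized to no-enzyme and DMSO, 4-parameter Hill fit.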
# Potency means the concentration at half of the fitted maximal effect.
SMILES,"activity change, negative = inhibition",Potency
COCCn1c(C)cc(O)c(C(c2ccc(OC)cc2)N2CCN(c3ccccc3)CC2)c1=O (stereo not given),-0.651% (inactive),–
Nc1ncnc2c1ncn2[C@@H]1O[C@H](COP(=O)(O)OP(=O)(O)OC[C@H]2OC(O)[C@H](O)[C@@H]2O)[C@@H](O)[C@H]1O (stereo not given in full),135% (inactive),–
CCOc1ccc2c(c1)C(C)=CC(C)(C)N2,-8.2% (inactive),–
Cc1ccc(Nc2c(-c3ccc(C)cc3)nc3c(C)cccn23)cc1,-2.92% (inactive),–
O=C(Nc1cc(Cl)ccc1Cl)c1cc(S(=O)(=O)NCCc2ccccc2)ccc1F,-1.97% (inactive),–
Cc1ccc(C)c(NC(=O)Cn2c(=O)n(-c3ccc(CC(=O)NCC4CCCO4)cc3)c(=O)c3ccccc32)c1 (stereo not given),-0.476% (inactive),–
CC1(C)OC2CC(=O)OCC23C1CC(=O)C1(C)C3CC[C@@]2(C)[C@H](c3ccoc3)OC(=O)C3OC312 (stereo not given in full),3.02% (inactive),–
c1cc(CNc2ccnc(-c3ccc4c(c3)OCO4)n2)ccn1,-17.7% (inactive),–
CO[C@H]1[C@@H](O)[C@H](N)[C@@H](O[C@H]2O[C@H]([C@H](C)N)CC[C@H]2N)[C@H](O)[C@@H]1N(C)C(=O)CN,-3.49% (inactive),–
O=S(=O)(c1ccc2c(c1)OCCO2)N1CCN(S(=O)(=O)c2c(F)cccc2F)CC1,20.4% (inactive),–
CCOC(=O)c1ccccc1Nc1cc(C)nc2nc(-c3ccco3)nn12,4.05% (inactive),–
Cc1cc(Cl)ccc1NC(=O)c1cc2ccccn2n1,–,8.64 µM (active)
Clc1ccc(-c2noc3ncnc(N4CCCCC4)c23)cc1,3% (inactive),–
CC1CCN(c2nc3ccccc3nc2SCC(=O)Nc2ccccc2C(C)C)CC1,2.07% (inactive),–
COc1cccc(C2c3c(ncn(-c4cccc(C#N)c4)c3=N)Oc3ccc4ccccc4c32)c1 (stereo not given),-7.28% (inactive),–
CC1=C(C(=O)Nc2ccc(Cl)cc2)C(c2ccccc2C)n2ncc(C(=O)Nc3ccc(C)cc3)c2N1 (stereo not given),1.58% (inactive),–
Cc1ccc(NC(=O)c2sc3ncn(Cc4cccc(F)c4)c(=O)c3c2C)c(Br)c1,0.195% (inactive),–
Cc1ccc(NC(=O)c2ccc3[nH]c(C)cc(=O)c3c2)cc1,1.25% (inactive),–

SMILES,"activity change, negative = inhibition",Potency
CCCCN(CCCNC(=O)c1cc(Nc2ccc(OC)c(OC)c2)nc2ccccc12)Cc1ccccc1,-7.28% (inactive),–
NCCCNCCCCNCCCNC(=O)CCc1ccc(O)cc1,2.14% [at 7.25 µM] (inactive),–
Cc1c(C(=O)N(C)C)sc2c1c(=O)n(-c1ccc(Cl)cc1)c(=O)n2Cc1ccccc1F,-4.76% (inactive),–
CC(C)c1ccc(Cn2c(COc3ccccc3)nc3ccccc32)cc1,-14.1% (inactive),–
COc1ccc(C2C(C(=O)Nc3ccccc3)=C(C)Nc3c(C(=O)Nc4ccccc4)cnn32)cc1 (stereo not given),-1.87% (inactive),–
CCC(=O)N1CCc2cc(CNC(=O)Nc3cc(OC)c(OC)c(OC)c3)ccc21,0.174% (inactive),–
CCOC(=O)c1c(S(=O)(=O)N2CCCC(C(=O)Nc3cccc(C)n3)C2)c(C)n(C)c1C (stereo not given),8.05% (inactive),–
CCCCNS(=O)(=O)c1ccc2nc(-c3cccnc3)cc(C(=O)NCCC)c2c1,-2.26% (inactive),–
O=S(=O)(Nc1cccc2cccnc12)c1ccccc1,13.1% (inactive),–
C[C@H](NC(c1ccc(F)cc1)c1ccc2cccnc2c1O)c1ccccc1 (stereo not given in full),-7.17% (inactive),–
O=C(c1ccc2c(c1)N(Cc1ccccc1)C(=O)c1ccccc1S2(=O)=O)N1CCN(c2ccccc2)CC1,3.03% (inactive),–
O=c1cc(-c2ccc(O)cc2)oc2cc(O[C@H]3OC(CO)C(O)C(O)C3O)cc(O)c12 (stereo not given in full),8.38% (inactive),–
Cc1cc(NC(=O)c2cccnc2)cc(-c2nc3cc(Cl)ccc3o2)c1O,-1.99% (inactive),–
CCc1ccccc1NC(=O)c1nc(-c2ccncc2)no1,44.2% (inactive),–
COc1cc(C2C(C(=O)Nc3ccc(Cl)cc3)=C(C)Nc3nc(SC)nn32)cc(OC)c1OC (stereo not given),-10.6% (inactive),–
CCOc1ccccc1NC(=O)CSc1nc2c(oc3ccccc32)c(=O)n1-c1ccc(F)cc1,-1.76% (inactive),–
Cc1ccc(CN(C(=O)COc2ccc([N+](=O)[O-])cc2)c2ccccn2)cc1,-0.0502% (inactive),–
